Results reported in PubChem BioAssay (NCATS).
Inconclusive results are not listed. Entries that show only a call come without a potency. Values without a mark were called inactive. The source made the active and inactive calls. Calls come from the whole dose curve; as a rule, active = well fitted inhibition curve with a large enough effect; inconclusive = small, poorly fitted or top-dose-only effect; inactive = no such curve, though single readings can be large or run the other way. Where a SMILES comes first, the peptide text is derived from it. [ ]: non-standard residue; d: D form. pGlu = O=C1CC[C@@H](C(=O)O)N1; Thz = O=C(O)[C@@H]1CSCN1

Assay: P-glycoprotein substrates identified in KB-3-1 adenocarcinoma cell line, qHTS therapeutic library screen (AID 1346986); note: nearly all actives have a fitted effect of over 60% in size;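 note: potency is for cytotoxicity meaning loss of cell viability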
Conditions: KB-3-1 parental cells viability, CellTiter-Glo, 72 h; series mostly up to 44.5 µM; activity change, negative = cytotoxicity: at the top concentration
Experimental: The ATP-binding cassette transporters P-glycoprotein (P-gp) is known to limit brain penetration of many chemotherapy drugs. […] We used the CellTiter-Glo viability assay to test library compounds against the parental KB-3-1 human cervical adenocarcinoma cell line and the colchicine-selected sub-line KB-8-5-11 that over-expresses P-gp. KB-8-5-11 cells were also tested in the presence of a P-gp inhibitor (tariquidar) to assess reversability of transporter-mediated resistance. Of the tested compounds, a total of 90 P-gp substrates were identified including 55 newly identified P-gp substrates. Substrates were confirmed using an orthogonal killing assay against HEK-293 cells transfected with P-gp. As exemplars, we confirmed that AT7159 (cyclin-dependent kinase inhibitor); AT9283, (Janus kinase 2/3 inhibitor); ispinesib (kinesin spindle protein inhibitor); gedatolisib (PKI-587, phosphoinositide 3-kinase/mammalian target of rampamycin inhibitor); GSK-690693 (AKT inhibitor); and KW-2478 (heat shock protein 90 inhibitor) were substrates , and direct ATPase stimulation was assessed. ABCG2 was also found to confer high levels of resistance to AT9283, GSK-690693 and gedatolisib, while ispinesib, AT7519 and KW-2478 were weaker substrates.
The HeLa derivative cell line, KB-3-1, and its colchicine-selected, P-gp-overexpressing subline, KB-8-5-11 were maintained in DMEM with 10% FCS and Pen/Strep with glutamine at 37 degree C in 5% CO2. For KB-8-5-11 cells, colchicine was added to the medium at a concentration of 100 ng/mL. HEK-293 cells transfected with empty vector (pcDNA) or vector containing human ABCB1 (MDR-19) or ABCG2 (R-5) have been described previously (Robey, Lin, Qiu, Chan & Bates, 2011) and were maintained in EMEM supplemented with 10% FCS, Pen/Strep and glutamine with 2 mg/ml G418 to select for the expression of the transporter. Cultures were confirmed to be free of mycoplasma infection using the MycoAlert Mycoplasma Detection Kit (Lonza, Walkersville, MD). For the screen, assay medium was identical to culture medium except for KB-8-5-11 where colchicine was excluded from the medium.
All cell lines were plated into 1536-well plates at 500 cells/well in 5 uL media. Compounds were then pinned in dose-response using a 1536-head pin tool (Kalypsis, San Diego, CA) and plates were incubated at 37 degree C in 5% CO2 for an additional 72 h. CellTiter-Glo reagent (Promega) was dispensed into the wells, incubated for 5 min and luminescence was read on a ViewLux instrument (Perkin-Elmer). Cytotoxic compounds were defined as those that yielded a curve class of -1.1, -1.2, -2.1, -2.2, -2.3, or -2.4, a maximum response of >50% and an AC50 of < 10 uM. Cherry-picked hits from screening analysis were tested with both the KB pair of cell lines, and the pcDNA (empty vector control) and MDR-19 (P-gp overexpressing) pair were tested, in the absence and presence of tariquidar.
Potency is the fitted concentration of half-maximal effect.

Row | Compound | outcome | Potency | activity change, negative = cytotoxicity [%]
1 | CC1(C)[C@@H](O)CC[C@]2(C)[C@H]3C(=O)C=C4[C@@H]5C[C@@](C)(C(=O)O)CC[C@]5(C)CC[C@@]4(C)[C@]3(C)CC[C@@H]12 | inactive | – | –
2 | CN1[C@@H]2CC[C@H]1CC(OC(c1ccccc1)c1ccccc1)C2 (some centres not stated) | inactive | – | –
3 | COC(=O)[C@H]1[C@H]2C[C@@H]3c4[nH]c5cc(OC)ccc5c4CCN3C[C@H]2C[C@@H](OC(=O)/C=C/c2cc(OC)c(OC)c(OC)c2)[C@@H]1OC | inactive [at 17.4 µM] | – | –
4 | O=C(O)Cc1cccc(-c2cc(CCCCCCc3ccc(O[C@H]4O[C@H](CO)[C@@H](O)[C@H](O)[C@@H]4O)c(-c4cccc(CC(=O)O)c4)c3)ccc2O[C@H]2O[C@H](CO)[C@@H](O)[C@H](O)[C@@H]2O)c1 | inactive [at 0.354 µM] | – | –
5 | O=C1CC[C@@H](C(=O)N2CSC[C@H]2C(=O)O)N1 ([pGlu]-[Thz]-OH) | inactive | – | –
6 | COc1cc(CNC(=O)CCCC/C=C/C(C)C)ccc1O | inactive | – | –
7 | O=[N+]([O-])c1ccc(CNc2nc(NCc3cccc(C(F)(F)F)c3)nc3nc[nH]c23)cc1 | inactive | – | –
8 | O=C(O)CC1CC(c2ccccc2)=NO1 (configuration not stated) | inactive [at 17.4 µM] | – | –
9 | N#C/C(=C\c1ccc(O)c(O)c1)C(=O)NCCCc1ccccc1 | inactive | – | –
10 | CC1(C)S[C@@H]2[C@H](NC(=O)[C@H](NC(=O)N3CCN(S(C)(=O)=O)C3=O)c3ccccc3)C(=O)N2[C@H]1C(=O)O | inactive | – | –
11 | CCNc1nc2c(ncn2[C@H]2C[C@H](O)[C@@H](CO)O2)c(=O)[nH]1 | inactive | – | –
12 | Nc1ncnc2c1c(I)cn2[C@@H]1C[C@H](N)[C@@H](O)[C@H]1O | – | 14.6 µM (active) | –
13 | C/C(=N\O)c1ccc(OCC(=O)N2CCCCC2)cc1 | inactive | – | –
14 | CC(=O)SCC(CC(=O)c1ccc(C)cc1)C(=O)O (configuration not stated) | inactive | – | –
15 | C[C@H](O)[C@H](O)[C@H]1CNc2nc(N)[nH]c(=O)c2N1 | inactive | – | –
16 | CC(=O)O[C@H]1C[C@@]2(C)[C@@H](C[C@@H](O)[C@H]3[C@@]4(C)CC[C@@H](O)[C@@H](C)[C@@H]4CC[C@@]32C)/C1=C(\CCC=C(C)C)C(=O)O | inactive | – | –
17 | CC(=O)c1ccc(OCC(=O)N2CCCCC2)cc1 | inactive | – | –
18 | N#C/C(=C\c1ccc(O)c(O)c1)C(=O)NCc1ccccc1 | inactive | – | –
19 | COc1cc(/C=C/C(=O)N2CCN(CC(=O)N3CCCC3)CC2)cc(OC)c1OC | inactive | – | –
20 | Cc1onc(-c2c(F)cccc2Cl)c1C(=O)N[C@@H]1C(=O)N2[C@@H]1SC(C)(C)[C@@H]2C(=O)O | inactive | – | –
21 | Oc1cc(O)cc(/C=C/c2ccc(O)c(O)c2)c1 | – | – | -96
22 | CC1(C)[C@@H](O[C@H]2O[C@H](C(=O)O)[C@@H](O)[C@H](O)[C@H]2O[C@@H]2O[C@H](C(=O)O)[C@@H](O)[C@H](O)[C@H]2O)CC[C@]2(C)[C@H]3C(=O)C=C4[C@@H]5C[C@@](C)(C(=O)O)CC[C@]5(C)CC[C@@]4(C)[C@]3(C)CC[C@@H]12 | inactive [at 17.4 µM] | – | –
